High-throughput results as filed in PubChem BioAssay.
RORg inh = inhibitors of mouse ROR gamma transcriptional activity; P51450; Drosophila S2 Gal4-RORgamma UAS-luciferase reporter, 20 h; Potency, µM (top dose mostly 53.6 µM), most hits filed as inhibitors; hit rate 5.4% among 310,000; also: nearly all actives have a fitted effect of over 60% in size
Target sequence (P51450 whole entry, looked up, the tested form may be a part): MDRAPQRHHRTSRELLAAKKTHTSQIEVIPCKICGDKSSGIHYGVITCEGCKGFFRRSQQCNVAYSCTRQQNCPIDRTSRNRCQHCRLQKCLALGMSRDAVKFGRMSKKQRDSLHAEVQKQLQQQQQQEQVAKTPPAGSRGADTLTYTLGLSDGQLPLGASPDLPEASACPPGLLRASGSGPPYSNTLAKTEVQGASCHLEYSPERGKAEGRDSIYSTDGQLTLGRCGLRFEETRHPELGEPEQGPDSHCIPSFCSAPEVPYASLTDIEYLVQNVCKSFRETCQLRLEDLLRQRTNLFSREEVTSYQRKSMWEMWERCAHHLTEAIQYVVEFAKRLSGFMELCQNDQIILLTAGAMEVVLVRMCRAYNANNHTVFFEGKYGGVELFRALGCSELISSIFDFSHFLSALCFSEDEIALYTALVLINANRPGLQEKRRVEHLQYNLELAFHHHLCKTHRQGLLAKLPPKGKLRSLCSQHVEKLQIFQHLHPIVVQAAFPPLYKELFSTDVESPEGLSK
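In this cell-based reporter format, copper sulfate (700 uM final) drives Gal4–ROR gamma fusion expression from a metallothionein promoter in Drosophila Schneider cells; compounds preincubated 1 hr, reporter read after 20 hr at ambient temperature.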
Luc counter = Kinase-Glo luciferase inhibition (counter-screen); Q27757; Kinase-Glo luciferase, ATP luminescence, 8 min; Potency, µM (doses to about 38.3 µM), hits mostly inhibitors; hit rate 0.28% among 200,000; AID 1379; also: nearly all actives have a fitted effect of over 60% in size
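Compounds were added to a substrate mix at pH 7.2 (50 mM imidazole, 10 uM ATP, within the enzyme's linear range), followed by Kinase-Glo detection reagent; luminescence was measured after 8 minutes at ambient temperature.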
VP16 counter = Gal4-VP16 reporter inhibition counter-screen; Drosophila S2 Gal4-VP16 UAS-luciferase, luminescence, 20 h; Potency, µM (titrated, usually from 53.6 µM), most hits filed as inhibitors; hit rate 3.5% among 310,000;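 also: Gal4-VP16 expression switched on by copper sulfate through the metallothionein promoter; nearly all actives have a fitted effect of over 50% in size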
Hits are given with their value; [ ] = dose if it differs, or a comment. Shown are actives, neighbours in structure and some others; about 6.4% of the full set was active somewhere. Calls follow the shape of the dose curve; as a rule, active = well fitted curve in the direction sought with a large enough effect; inconclusive = small, poorly fitted or top-dose-only effect, or another doubt; inactive = no such curve, though single readings can be large; an effect the other way counts as inactive or inconclusive.

Screening COc1ccc(N2CCN(c3nc4ccc(C)cn4c(=O)c3C=O)CC2)cc1 returned RORg inh inactive, Luc counter inactive and VP16 counter inactive.
Screening Cc1c(C(C)C)c(=O)n(-c2ccccc2)n1C returned RORg inh inactive[10 µM] and VP16 counter inactive.
For Cc1ccc(NC(=S)N(C)C(c2ccccc2)c2ccccc2)cc1C the results were RORg inh 3.5µM and VP16 counter 10µM.
CCC(C)(C(=O)NC1CCCCC1)N(C(=O)CNC(=O)c1ccccc1)c1c(C)n(C)n(-c2ccccc2)c1=O (stereo not drawn) was read as RORg inh inactive, Luc counter inactive and VP16 counter inactive[10 µM].
For CN(C)S(=O)(=O)c1ccc(NC(=O)COC(=O)CC2CC3CCC2C3)cc1 (stereo not drawn) the results were RORg inh inactive, Luc counter inactive and VP16 counter inactive.
For COc1ccc(N/N=C(/N=Nc2nc(C)cc(=O)[nH]2)c2ccccc2)cc1 the results were RORg inh inconclusive, Luc counter 8.9µM and VP16 counter 5µM.
Screening O=C(O)c1ccc2c(c1)C(=O)N([C@H](Cc1ccc(C(F)(F)F)cc1)C(=O)O)C2=O returned RORg inh inactive and VP16 counter inactive.
For CC(OC(=O)CCc1nc2ccccc2c(=O)[nH]1)C(=O)NC1CCCC1 (stereo not drawn) the results were RORg inh inconclusive and VP16 counter inactive.
`Fc1ccc(C2c3cccn3CCN2C(=S)Nc2cccc(Br)c2)cc1` (stereo not drawn) gave RORg inh 8.9µM, Luc counter inactive and VP16 counter inconclusive.
For COc1cc(C(=O)Nc2ccc(S(=O)(=O)N(C)c3ccccc3)cc2)cc(OC)c1OC the results were RORg inh inconclusive, Luc counter inactive and VP16 counter inactive.
`COc1ccc2c(Cl)c(C(=O)N/N=C/c3ccc4c(c3)OCO4)sc2c1` gave RORg inh 1.1µM, Luc counter inactive and VP16 counter inactive.
For O=S(=O)(c1ccc(Br)cc1)c1cnc2ccccc2n1 the results were RORg inh 11µM, Luc counter inactive and VP16 counter inconclusive.
CCNC(=S)Nc1ccc(N(c2ccccc2)C(C)C)cc1 was read as RORg inh inactive, Luc counter inactive and VP16 counter inactive.
CCOC(=O)Cc1csc(NC(=O)CSc2nnc(-c3ccc(C)cc3)o2)n1 was read as RORg inh 11µM, Luc counter inactive and VP16 counter inconclusive.
`O=C(c1ccc(-c2ccc([N+](=O)[O-])cc2)o1)N1CCCCC1` gave RORg inh inconclusive, Luc counter inactive and VP16 counter 16µM.
Cc1ccccc1N(C(=O)c1snc(C(N)=O)c1N)C(C(=O)NCC1CCCO1)c1ccc(F)cc1 (stereo not drawn) was read as RORg inh inactive and VP16 counter inactive.
Screening CCN(c1ccccc1)S(=O)(=O)c1ccc(C(=O)Nc2nnc(COC)o2)cc1 returned RORg inh 0.56µM and VP16 counter 1.3µM.
Screening CCC(C)[C@H](NC(=O)NCc1ccco1)C(=O)OC (stereo partly drawn) returned RORg inh inactive and VP16 counter inactive.
For COc1ccc(/C=N/NC(=O)c2ccoc2C)cc1O the results were RORg inh inactive[10 µM], Luc counter inactive and VP16 counter inactive.
For CCOc1ccccc1NC(=O)C1=C(C)NC(=S)NC1c1cccs1 (stereo not drawn) the results were RORg inh 6.3µM, Luc counter inactive and VP16 counter 20µM.
For O=[N+]([O-])c1cc(Br)cc(/C=N/n2cnnc2)c1O the results were RORg inh inactive, Luc counter inactive and VP16 counter inactive.
Screening C=CCC(C)(O)CCc1ccccc1 (stereo not drawn) returned RORg inh inactive, Luc counter inactive and VP16 counter inactive.
CS(=O)(=O)c1cnc2c(S(=O)(=O)c3ccccc3)cnn2c1N was read as RORg inh inactive, Luc counter inactive and VP16 counter inactive.
CS(=O)(=O)Nc1ccc(S(=O)(=O)N2CCCCCC2)cc1 was read as RORg inh inactive and VP16 counter inactive.
`Nc1nc(NC(=O)c2ccc(Cl)cc2)nn1-c1ccccc1` gave RORg inh inconclusive, Luc counter inactive and VP16 counter inconclusive.
COc1ccc(/C=N/NC(=O)COc2cccc3ccccc23)c(C(=O)O)c1OC was read as RORg inh inactive, Luc counter inactive and VP16 counter inconclusive.
Screening C[n+]1c(/C=C/c2ccc(O)cc2)ccc2ccccc21 returned RORg inh inactive and VP16 counter inactive.
Screening COc1ccc(/C=N/NC(=O)c2cc(-c3ccccc3OC(C)C)nc3ccccc23)cc1CN1CCOCC1 returned RORg inh inactive, Luc counter inactive and VP16 counter inactive.
For Oc1ccccc1N=Cc1c(O)ccc2ccccc12 the results were RORg inh 8.9µM and VP16 counter inconclusive.
C=CCN(CC=C)C(=O)c1ccc(OC2CCN(Cc3ccccn3)CC2)cc1 was read as RORg inh inactive, Luc counter inactive and VP16 counter inactive.
For O=C(COc1cccc(Cl)c1)N/N=C\c1cc2ccccc2nc1Cl the results were RORg inh inactive, Luc counter inactive and VP16 counter inactive.
For CC(C)C[C@H](NC(=O)c1nc[nH]c1C(=O)N1CCN(C(=O)OC(C)(C)C)CC1)C(=O)OC(C)(C)C the results were RORg inh 2.8µM and VP16 counter inconclusive.
Screening COc1ccc(C(=O)/C=C/c2cc(C(=O)O)cc3c2OCOC3)c(O)c1 returned RORg inh inactive and VP16 counter inactive.
`COc1ccc(C(O)Cn2cc([N+](=O)[O-])nc2C)cc1` (stereo not drawn) gave RORg inh inactive and VP16 counter inactive.
CC1=NN(C(N)=S)C(=O)C1N=Nc1ccc([N+](=O)[O-])cc1 (stereo not drawn) was read as RORg inh 0.16µM and VP16 counter 1.3µM.
For O=C(CN1CCN(Cc2cccc(F)c2)CC1)Nc1ccccc1F the results were RORg inh inactive and VP16 counter inactive.
Screening Cc1ccccc1CS(=O)(=O)CCC(=O)NCCCN1CCN(c2ccccc2F)CC1 returned RORg inh inactive, Luc counter inactive and VP16 counter inactive.
`Cc1cccc(CC(=O)N2CCC(n3nccc3NC(=O)C3CC3)CC2)c1` gave RORg inh inactive and VP16 counter inactive.
For CCOC(=O)Cc1c(C)nc2c(-c3ccccc3)cnn2c1C the results were RORg inh inactive, Luc counter inactive and VP16 counter inactive.
`CCC(C)(C(=O)NC1CCCC1)N(C(=O)CNC(=O)c1ccccc1)c1c(C)n(C)n(-c2ccccc2)c1=O` (stereo not drawn) gave RORg inh inactive, Luc counter inactive and VP16 counter inactive.
Screening Cc1ccccc1C(=O)Nc1ccnn1C1CCN(C(=O)c2ccoc2)CC1 returned RORg inh inactive and VP16 counter inactive.
`Cc1ccc(C)c(Cn2nc(-c3cc(C)ccc3C)ccc2=O)c1` gave RORg inh inactive and VP16 counter inactive.
`S=c1nc[nH]c2c1cnn2Cc1ccccc1` gave RORg inh 22µM and VP16 counter inconclusive.
For COc1cccc(CCc2nnc(CCC(=O)N3CCN(Cc4ccccn4)CC3)o2)c1 the results were RORg inh inactive and VP16 counter inactive.
`CC(C)c1ccc(/C=C2\NC(=S)N(Cc3cccnc3)C2=O)cc1` gave RORg inh 7.9µM and VP16 counter inactive.
